Source: PubChem BioAssay AID1159580 (chemical genetic matrix, 2015)
Among all 5,500 compounds or so, about 2,000 (36%) were called active. About 18% were inconclusive and are not listed. Cut-off read from the data, not from the text of the source: active = normalized growth mostly below about 0.91 (no sharp cut-off); inconclusive = no clear call, values can overlap the other calls; inactive = mostly above about 0.92. The list shows a part of the results.

Assay: chemical genetic growth profiling, strain panel (AID 1159580);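 note: tested at 20 µM; growth read once vehicle control cultures reached saturation at 30 °C; 1 = growth at the plate median or of vehicle wells; lower values mean less growth of the strain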
Details: growth OD
[1] = S. cerevisiae deletion strains, locus YDL101C, strain DUN1, active compounds read low
[2] = S. cerevisiae deletion strains, locus YHR030C, strain SLT2, active compounds read low

Measured: normalized growth

FC(F)(F)c1ccnc(N2CCCN(C(=S)Nc3ccc(Cl)cc3Cl)CC2)n1
inactive: S. cerevisiae deletion strains, locus YAR019C, strain CDC15, active compounds read low 0.974 | S. cerevisiae deletion strains, locus YBL105C, strain PKC1, active compounds read low 0.977 | S. cerevisiae deletion strains, locus YBR135W, strain CKS1, active compounds read low 0.972 | S. cerevisiae deletion strains, locus YBR136W, strain MEC1, active compounds read low 0.973 | S. cerevisiae deletion strains, locus YBR160W, strain CDC28, active compounds read low 0.974 | S. cerevisiae deletion strains, locus YDL017W, strain CDC7, active compounds read low 0.966 | S. cerevisiae deletion strains, locus YDL028C, strain MPS1, active compounds read low 0.975 | [1] 0.975 | S. cerevisiae deletion strains, locus YDL108W, strain KIN28, active compounds read low 0.975 | S. cerevisiae deletion strains, locus YDL132W, strain cdc53, active compounds read low 0.977 | S. cerevisiae deletion strains, locus YDL214C, strain PRR2, active compounds read low 0.966 | S. cerevisiae deletion strains, locus YDR052C, strain DBF4, active compounds read low 0.972 | S. cerevisiae deletion strains, locus YDR054C, strain cdc34, active compounds read low 0.976 | S. cerevisiae deletion strains, locus YDR226W, strain ADK1, active compounds read low 0.982 | S. cerevisiae deletion strains, locus YDR477W, strain SNF1, active compounds read low 0.985 | S. cerevisiae deletion strains, locus YER123W, strain YCK3, active compounds read low 1 | S. cerevisiae deletion strains, locus YER133W, strain GLC7, active compounds read low 0.993 | S. cerevisiae deletion strains, locus YFL009W, strain cdc4, active compounds read low 0.98 | S. cerevisiae deletion strains, locus YFL029C, strain CAK1, active compounds read low 0.963 | S. cerevisiae deletion strains, locus YFR003C, strain YPI1, active compounds read low 0.972 | S. cerevisiae deletion strains, locus YFR019W, strain FAB1, active compounds read low 0.996 | S. cerevisiae deletion strains, locus YFR028C, strain CDC14, active compounds read low 0.979 | S. cerevisiae deletion strains, locus YGR040W, strain KSS1, active compounds read low 0.985 | S. cerevisiae deletion strains, locus YGR052W, strain FMP48, active compounds read low 1.04 | S. cerevisiae deletion strains, locus YGR092W, strain DBF2, active compounds read low 0.9 | S. cerevisiae deletion strains, locus YHR079C, strain IRE1, active compounds read low 0.848 | S. cerevisiae deletion strains, locus YHR082C, strain KSP1, active compounds read low 1.08 | S. cerevisiae deletion strains, locus YHR205W, strain SCH9, active compounds read low 0.946 | S. cerevisiae deletion strains, locus YIL147C, strain SLN1, active compounds read low 0.972 | S. cerevisiae deletion strains, locus YJL095W, strain BCK1, active compounds read low 0.942 | S. cerevisiae deletion strains, locus YJL128C, strain PBS2, active compounds read low 0.978 | S. cerevisiae deletion strains, locus YJL157C, strain FAR1, active compounds read low 0.981 | S. cerevisiae deletion strains, locus YJR016C, strain ILV3, active compounds read low 0.989 | S. cerevisiae deletion strains, locus YJR066W, strain TOR1 (second series), active compounds read low 0.953 | S. cerevisiae deletion strains, locus YJR066W, strain TOR1, active compounds read low 1.03 | S. cerevisiae deletion strains, locus YKL048C, strain ELM1, active compounds read low 0.961 | S. cerevisiae deletion strains, locus YKL067W, strain YNK1, active compounds read low 0.973 | S. cerevisiae deletion strains, locus YKL101W, strain HSL1, active compounds read low 0.958 | S. cerevisiae deletion strains, locus YKL193C, strain SDS22, active compounds read low 0.978 | S. cerevisiae deletion strains, locus YKL203C, strain TOR2, active compounds read low 1.02 | S. cerevisiae deletion strains, locus YLR133W, strain CKI1, active compounds read low 0.979 | S. cerevisiae deletion strains, locus YLR403W, strain SFP1, active compounds read low 0.982 | S. cerevisiae deletion strains, locus YML070W, strain DAK1, active compounds read low 0.972 | S. cerevisiae deletion strains, locus YMR001C, strain CDC5, active compounds read low 0.971 | S. cerevisiae deletion strains, locus YMR205C, strain PFK2 (second series), active compounds read low 0.968 | S. cerevisiae deletion strains, locus YMR277W, strain FCP1, active compounds read low 0.973 | S. cerevisiae deletion strains, locus YNL006W, strain LST8, active compounds read low 0.98 | S. cerevisiae deletion strains, locus YNL020C, strain ARK1, active compounds read low 0.966 | S. cerevisiae deletion strains, locus YNL161W, strain CBK1, active compounds read low 0.982 | S. cerevisiae deletion strains, locus YNL183C, strain NPR1, active compounds read low 1.01 | S. cerevisiae deletion strains, locus YNL207W, strain RIO2, active compounds read low 0.964 | S. cerevisiae deletion strains, locus YNL222W, strain SSU72, active compounds read low 0.978 | S. cerevisiae deletion strains, locus YNL307C, strain MCK1 (second series), active compounds read low 0.95 | S. cerevisiae deletion strains, locus YOL078W, strain AVO1, active compounds read low 0.986 | S. cerevisiae deletion strains, locus YOL136C, strain PFK27, active compounds read low 0.959 | S. cerevisiae deletion strains, locus YOR061W, strain CKA2, active compounds read low 0.961 | S. cerevisiae deletion strains, locus YOR119C, strain RIO1, active compounds read low 1.06 | S. cerevisiae deletion strains, locus YOR231W, strain MKK1, active compounds read low 0.873 | S. cerevisiae deletion strains, locus YOR329C, strain SCD5, active compounds read low 0.973 | S. cerevisiae deletion strains, locus YPL031C, strain PHO85, active compounds read low 0.975 | S. cerevisiae deletion strains, locus YPL153C, strain RAD53, active compounds read low 0.982 | S. cerevisiae deletion strains, locus YPL204W, strain HRR25, active compounds read low 0.966 | S. cerevisiae deletion strains, locus YPL209C, strain IPL1, active compounds read low 0.973 | S. cerevisiae deletion strains, locus YPR025C, strain CCL1, active compounds read low 0.976 | S. cerevisiae deletion strains, locus YPR106W, strain ISR1, active compounds read low 0.977 | S. cerevisiae deletion strains, locus YPR111W, strain DBF20, active compounds read low 0.96 | S. cerevisiae deletion strains, strain NNK1, active compounds read low 0.962 | S. cerevisiae deletion strains, strain TSCII, active compounds read low 0.978
active: [2] 0.712 | S. cerevisiae deletion strains, locus YLR113W, strain HOG1, active compounds read low 0.689 | S. cerevisiae deletion strains, locus YPL256C, strain CLN2, active compounds read low 0.777

CSC(=NC#N)N1CCN(c2ccc([N+](=O)[O-])cn2)CC1
inactive: S. cerevisiae deletion strains, locus YAL013W, strain DEP1, active compounds read low 0.997 | S. cerevisiae deletion strains, locus YBR229C, strain ROT2, active compounds read low 1.01 | S. cerevisiae deletion strains, locus YCL061C, strain MRC1, active compounds read low 1 | [1] 1.02 | S. cerevisiae deletion strains, locus YDL134C, strain PPH21, active compounds read low 0.987 | S. cerevisiae deletion strains, locus YDR150W, strain NUM1, active compounds read low 1.07 | S. cerevisiae deletion strains, locus YEL061C, strain CIN8, active compounds read low 0.957 | S. cerevisiae deletion strains, locus YGR078C, strain PAC10, active compounds read low 0.996 | [2] 0.958 | S. cerevisiae deletion strains, locus YHR087W, strain rtc3, active compounds read low 0.991 | S. cerevisiae deletion strains, locus YJL187C, strain SWE1, active compounds read low 0.993 | S. cerevisiae deletion strains, locus YJR043C, strain POL32, active compounds read low 1.01 | S. cerevisiae deletion strains, locus YJR075W, strain HOC1, active compounds read low 1.01 | S. cerevisiae deletion strains, locus YLR039C, strain RIC1, active compounds read low 0.986 | S. cerevisiae deletion strains, locus YLR058C, strain SHM2 (second series), active compounds read low 0.989 | S. cerevisiae deletion strains, locus YLR085C, strain ARP6, active compounds read low 0.933 | S. cerevisiae deletion strains, locus YLR262C, strain YPT6, active compounds read low 0.978 | S. cerevisiae deletion strains, locus YML094W, strain GIM5, active compounds read low 0.966 | S. cerevisiae deletion strains, locus YMR219W, strain ESC1, active compounds read low 0.996 | S. cerevisiae deletion strains, locus YMR263W, strain SAP30, active compounds read low 1.01 | S. cerevisiae deletion strains, locus YMR307W, strain GAS1, active compounds read low 1.1 | S. cerevisiae deletion strains, locus YNL153C, strain GIM3, active compounds read low 1 | S. cerevisiae deletion strains, locus YNL298W, strain CLA4 (second series), active compounds read low 0.978 | S. cerevisiae deletion strains, locus YNL322C, strain KRE1, active compounds read low 0.99 | S. cerevisiae deletion strains, locus YNR030W, strain Alg12, active compounds read low 0.954 | S. cerevisiae deletion strains, locus YPL055C, strain LGE1, active compounds read low 1.08 | S. cerevisiae deletion strains, locus YPL241C, strain CIN2, active compounds read low 0.99 | S. cerevisiae deletion strains, locus YPR135W, strain CTF4, active compounds read low 1.09 | S. cerevisiae strains, strain wild type, active compounds read low 0.983
